The structures appear in SMILES notation. Counter-ions that a name gives are not always drawn.

In the experiment the test system is Staphylococcus aureus Sa2 (MRSA, cystic fibrosis isolate). In words: growth reduction vs untreated control (OD550); higher = stronger antibacterial activity. Conditions: 0.1 mM; 24 h. As for the experimental part: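 Single-dose screen of the MedChem Express Drug Repurposing Library (0.1 mM, 1% DMSO) against planktonic MRSA S. aureus Sa2 (CF isolate) in TSB in 96-well plates, 37 °C aerobic, 24 h. Assays were run in triplicate and repeated twice.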
As to `CO[C@H](C(=O)[C@@H](O)[C@@H](C)O)[C@@H]1Cc2cc3cc(O[C@H]4C[C@@H](O[C@H]5C[C@@H](O)[C@H](O)[C@@H](C)O5)[C@H](O)[C@@H](C)O4)c(C)c(O)c3c(O)c2C(=O)[C@H]1O[C@H]1C[C@@H](O[C@H]2C[C@@H](O[C@H]3C[C@](C)(O)[C@H](O)[C@@H](C)O3)[C@@H](O)[C@@H](C)O2)[C@H](O)[C@@H](C)O1` [Plicamycin], the growth reduction stood at 99.6%.
The value for `OCCN1CCN(CC/C=C2/c3ccccc3Sc3ccc(C(F)(F)F)cc32)CC1` [Flupentixol dihydrochloride] was 100%.
The value for `CNC(=O)c1cc(Oc2ccc(NC(=O)Nc3ccc(Cl)c(C(F)(F)F)c3)cc2)ccn1` [Sorafenib] was 93.5%.
In the case of `CC1=C(C)C(=O)C(CCCCCCCCCC[P+](c2ccccc2)(c2ccccc2)c2ccccc2)=CC1=O` [Visomitin], the growth reduction is 100%.
The value for `Cc1cccc(Nc2ccccc2C(=O)O)c1C` [Mefenamic acid] was 97.3%.
The result for `Cc1ccc(Cl)c(Nc2ccccc2C(=O)O)c1Cl` [Meclofenamate (sodium)] reads 97.2%.
The result for `CC(C)(C)c1cc(C(C)(C)C)c(NC(=O)c2c[nH]c3ccccc3c2=O)cc1O` [Ivacaftor] reads 95.3%; that for `Cc1ccc(Sc2ccccc2N2CCNCC2)c(C)c1` [Vortioxetine], 100%.
In turn, `Cc1ncc(NC(=O)c2ccc(CN3CCN(C)CC3)c(C(F)(F)F)c2)cc1Nc1nccc(-c2cccnc2)n1` [Flumatinib] had a growth reduction of 100%.
The result for `CN(CCCCCCCCCCN(C)C(=O)Oc1cccc([N+](C)(C)C)c1)C(=O)Oc1cccc([N+](C)(C)C)c1` [Demecarium Bromide] reads 100%; that for `Cc1c(Cl)cccc1Nc1ccccc1C(=O)O` [Tolfenamic Acid], 100%; that for `Cc1cc2c(cc1CC(=O)c1sccc1S(=O)(=O)Nc1onc(C)c1Cl)OCO2` [Sitaxsentan (sodium)], 98%.
The value for `O=C(c1ccc(F)c(F)c1Nc1ccc(I)cc1F)N1CC(O)([C@@H]2CCCCN2)C1` [Cobimetinib] was 100%; that for `CCc1nc(-c2cccc(C)c2)c(-c2ccnc(NC(=O)c3ccccc3)c2)s1` was 100%.
The value for `CC(C)OC(=O)CCC/C=C\C[C@@H]1[C@@H](/C=C/[C@@H](O)COc2cccc(C(F)(F)F)c2)[C@H](O)C[C@@H]1O` [Travoprost] was 100%; that for `COc1cccc(Nc2ncnn3ccc(CN4CC[C@@H](N)[C@H](O)C4)c23)c1` was 92.5%; that for `C=CC(=O)N1CC[C@@H](Oc2nc(Nc3ccc(N4CCC(N5CCN(C)CC5)CC4)cc3)c(C(N)=O)nc2CC)C1` [Naquotinib (mesylate)] was 99.6%.
`CC(=O)[C@]1(O)Cc2c(O)c3c(c(O)c2[C@@H](O[C@H]2C[C@H](N)[C@H](O)[C@H](C)O2)C1)C(=O)c1ccccc1C3=O` [Idarubicin (hydrochloride)] registered a growth reduction of 98.1%.
The result for `CC(C)(C(=O)NCC(F)(F)C(F)(F)F)C(=O)N[C@@H]1C(=O)Nc2ccccc2-c2ccccc21` reads 100%.
The value for `CC(OC(=O)c1ccc(Cc2c(O)c3ccccc3oc2=O)cc1)(C(F)(F)F)C(F)(F)F` [Tecarfarin] was 100%.
The result for `C[C@H](Nc1cc(-c2cnn(C)c2)cc(Nc2cnccn2)n1)c1ccc(F)cc1` [Ilginatinib (maleate)] reads 100%; that for `CC(C)Nc1nc2cc(Cl)c(Cl)cc2n1[C@H]1O[C@@H](CO)[C@H](O)[C@@H]1O` [Maribavir], 92.7%.
With `CCCCCNC(=N)N/N=C/c1c[nH]c2ccc(OC)cc12` [Tegaserod (maleate)], the growth reduction was found to be 100%.
The value for `COc1cc2c(Nc3ccc(Cl)c(Cl)c3F)ncnc2cc1OC[C@@H]1C[C@@H]2CN(C)C[C@@H]2C1` [Tesevatinib] was 100%.
With `CC/C(=C(\c1ccccc1)c1ccc(OCCN(C)C)cc1)c1ccccc1` [Tamoxifen], the growth reduction stood at 100%.
The result for `CCCCCCNC(=O)n1cc(F)c(=O)[nH]c1=O` [Carmofur] reads 100%; that for `COC(=O)/C=C/C(=O)OCCN1C(=O)CCC1=O` [Diroximel fumarate], 100%; that for `C=CCNc1c(O)cc2c(O)c1C[C@@H](C)C[C@H](OC)[C@H](O)[C@@H](C)/C=C(\C)[C@H](OC(N)=O)[C@@H](OC)/C=C\C=C(/C)C(=O)N2` [Retaspimycin (Hydrochloride)], 100%.
The value for `CN(C)CCOc1ccc(/C(=C(/CCCl)c2ccccc2)c2ccccc2)cc1` [Toremifene (citrate)] was 100%; that for `NC(N)=NC(=O)c1nc(Cl)c(N2CCCCCC2)nc1N` [5-(N,N-Hexamethylene)-amiloride] was 100%.
For `CCN(CC)CCOc1ccc(/C(=C(/Cl)c2ccccc2)c2ccccc2)cc1` [Enclomiphene (citrate)], the growth reduction was determined as 100%.
For the compound `Cc1cc(OCCCS(C)(=O)=O)cc(C)c1-c1cccc(COc2ccc3c(c2)OC[C@H]3CC(=O)O)c1` [Fasiglifam], the growth reduction was 100%.
The result for `Clc1ccc(C(c2ccccc2Cl)C(Cl)Cl)cc1` (stereo not drawn) [Mitotane] reads 100%.
The value for `N=C(N)c1ccc(OCCCCCOc2ccc(C(=N)N)cc2)cc1` [Pentamidine (isethionate)] was 100%; that for `Cc1ccc(NC(=O)c2ccc(CN3CCN(C)CC3)cc2)cc1Nc1nc(-c2cccnc2)cs1` [Masitinib (mesylate)] was 100%.
Consider `c1ccc(-c2ccc(C(c3ccccc3)n3ccnc3)cc2)cc1` (stereo not drawn) [Bifonazole], for which the growth reduction worked out at 100%.
In the case of `Cc1cc([C@H](C)Nc2nccc(N3C(=O)OC[C@@H]3[C@@H](C)F)n2)ncc1-c1ccnc(C(F)(F)F)c1`, the growth reduction amounted to 100%.
`Cn1ncc(Cl)c1-c1cc(C(=O)N[C@H](CN)Cc2cccc(F)c2)sc1Cl` [Afuresertib] returned a growth reduction of 100%.

Source of the values: the supplement of paper PMC12024424.
